110 molecules from ChEMBL document CHEMBL3988442, “University of Dundee, Small-Polar-MMV Screening Library” (2021) can be followed below.

The structures appear in SMILES notation. The whole screen tested about 48,000 compounds, of which about 13,000 (27%) showed an effect of 50% or more. The list shows a part of the results.

This assay concerns Wolbachia pipientis. Put plainly: Anti-Wolbachia Cell-Based Screen. The format is functional. Set-up: scale not given: in the data most compounds retested in dose-response had high values. Conditions: 5 µM.
With `O=C(NC1CCN(c2ncccn2)CC1)c1cc2c(cc1O)CCCC2`, the “Percent Effect” value was 1.017%.
As for `CCc1nc(C)ncc1C(=O)N1CC(=O)N(C)c2ccccc21`, the “Percent Effect” value amounted to -0.2346%.
Turning to `CC1Cc2ccccc2N1C(=O)Cn1nc(-c2cccs2)ccc1=O` (stereo not given), the “Percent Effect” value is given as 148.6%.
With `CSCC[C@H](N)C(=O)NCc1cc2n(n1)CCCN(C(=O)C1CCC1)C2` the figure was 51.59%; with `Cc1noc2ncc(C(=O)NCC3CCOC3)cc12` (stereo not given), -15.76%; with `Cc1cccc(-c2noc(C)c2C(=O)NC2CCCOC2)c1.O=C(O)CC(O)(CC(=O)O)C(=O)O` (stereo not given), 154%.
Turning to `Cn1ncc2c(N3CCN(CCO)CC3)nc(C3CCCC3)nc21`, the “Percent Effect” value is reported as 1.132%.
`COc1ccc(-c2noc(CN3CCOCC3C)n2)cc1OC` (stereo not given): the “Percent Effect” value is recorded as -3.831%.
For the molecule `CC(C1CC1)n1nccc1NC(=O)CN(C)C(=O)OC(C)(C)C` (stereo not given), the “Percent Effect” value was 1.565%.
As for `CCc1nnc2n1CCN(Cc1ccc(C(=O)N3CCCC3)cc1)C2`, the “Percent Effect” value amounted to 0.2623%.
For the molecule `CCN(C(C)=O)C(c1cccnc1)c1cc(C)cc(C)c1` (stereo not given), the “Percent Effect” value is on record as 0.6077%.
With `Cn1ncc2c1NC(=O)CC2c1ccc(O)cc1` (stereo not given) the figure was 38.62%; with `Cn1cnc(S(=O)(=O)NCCCN2CCCCCC2)c1Cl`, 0.4653%; with `COCCNC(=O)[C@H]1C[C@@H]2CCN(c3nncs3)C[C@H]2O1.O=C(O)C(F)(F)F`, -6.597%.
With `CSc1ccsc1C(=O)NC(Cc1ccccc1)C(N)=O` (stereo not given) the figure was -23.55%; with `CCNc1ncc(C(=O)N[C@@H](C)[C@H](O)c2ccccc2)cn1`, -5.841%.
With `Cc1nc(CN2CCN(C(C)c3nc(C4CC4)no3)CC2)no1` (stereo not given) the figure was 103.1%; with `CC(C)N(CC(N)=O)Cc1csc(COc2ccc(F)cc2)n1`, -2.254%.
Take `CN(C)CCOc1cc(NC(=O)COCC(F)(F)F)ccn1`: the “Percent Effect” value is 0.1628%.
With `Cc1nc2c(c(NC3CC3)n1)CCN(C(=O)C1(C#N)CC1)CC2` the figure was -9.329%.
With `COc1ncccc1CNC1CCc2c(ccc(=O)n2C)C1.O=C(O)C(F)(F)F.O=C(O)C(F)(F)F` (stereo not given) the figure was 100.1%.
As for `Cn1ccc2c(-c3cc(N)nc(N4CCOCC4)n3)ccnc21`, the “Percent Effect” value was determined as 88.78%.
With `CCN1Cc2nccn2CC(COCc2csc(C)n2)C1.O=C(O)C(F)(F)F.O=C(O)C(F)(F)F` (stereo not given) the figure was 99.32%; with `Cc1cc(CN(C)C(=O)NC2CCN(S(C)(=O)=O)CC2)no1`, -12.59%.
`CCOc1ccc(NC(=O)c2cccc(OC)c2OC)cc1`: the “Percent Effect” value came to 0.2949%.
With `COC(=O)CNC(=O)N1CCC2(CC1)CC(c1ccccc1)CN(C)C2` (stereo not given) the figure was -8.809%; with `CN(Cc1cccnc1)[C@@H]1CN(C(=O)c2ccco2)[C@@H]2CCCO[C@H]12`, 99.41%.
For the molecule `CCOc1cc(C)nc(N2CCN(C(C)c3nc(C)no3)CC2)n1` (stereo not given), the “Percent Effect” value was -8.841%.
With `O=C(Nc1ccc(N2CCCCC2)nc1)N1CCc2sccc2C1` the figure was 2.777%; with `CC(C)=CCN1C[C@H]2CC[C@@H]1CN(C(=O)CCc1n[nH]c(C)n1)C2`, -19.43%; with `CCCc1nnc2sc(C3CCN(CCOC)CC3)nn12`, 91.66%.
With `c1csc(CCNc2nc(-c3ccncc3)nc3c2CCNCC3)c1` the figure was -1.817%; with `CC(C)CN1CCN(C(=O)NCc2cccnc2-n2cccn2)CC1`, 4.797%; with `O=C(NCC1CC1)c1cc2c(s1)CCN2c1ncccn1`, 107.3%.
`CN(C(=O)CN1CCC(c2cc3ccccc3[nH]2)CC1)C(C)(C)C#N`: the “Percent Effect” value is listed as -0.1259%.
As to `CN(C)C(=O)CN1CCc2ncnc(C3CC3)c2CC1`, the “Percent Effect” value is 106.4%.
With `COc1ccc(CNC(=O)N2CCOCC2C2CC2)cc1C` (stereo not given), the “Percent Effect” value is given as 12.32%.
With `O=C(NCCOc1ccc(F)c(F)c1)NCc1cccc(CO)c1` the figure was -4.638%.
Take `Cn1ccnc1SCCNC1CCN(c2ncccn2)CC1`: the “Percent Effect” value is on record as 12.3%.
With `Nc1cc2c(nn1)CCN(C(=O)c1cccc3c1OCO3)C2` the figure was 99.08%.
Regarding `Cc1cc(C)nc(Nc2cncc(C3CCCN(S(C)(=O)=O)C3)n2)n1` (stereo not given), the “Percent Effect” value was determined as 101.3%.
In the case of `O=C(c1cnccn1)N1CC[C@H]2[C@H]1CCN2S(=O)(=O)C1CC1`, the “Percent Effect” value worked out at -1.574%.
With `CCC1COCCN1C(=O)CNC(=O)c1ccc2c(c1)CCC2` (stereo not given), the “Percent Effect” value is -1.675%.
With `COCCNc1ccc(CNC(=O)Nc2cn[nH]c2)cc1` the figure was -8.085%; with `COC(=O)c1cnc(C(=O)N(c2ccc(OC)c(F)c2)C(C)C)cn1`, -7.917%; with `COc1cccc2c1CCC2NC(=O)NCc1csc(N(C)C)n1` (stereo not given), 7.815%.
For `COc1cccc(Cn2c(C3CCNCC3)cc3cccnc32)c1.Cl`, the “Percent Effect” value came to 140.1%.
With `Cn1ccc(CN2CCC(OCCc3ccccc3)CC2)cc1=O`, the “Percent Effect” value was determined as 4.919%.
With `CCCN1CCN(Cc2cccc(OC(C)C)c2)[C@H]2CS(=O)(=O)C[C@H]21` the figure was -22.43%; with `O=C(Nc1cc(C2CCOCC2)[nH]n1)c1cc[nH]n1`, -3.397%; with `Cn1cc(CN2CC(C(=O)Nc3ccccc3)C3(CCOCC3)C2)cn1.O=C(O)C(F)(F)F` (stereo not given), 0.729%.
As to `Cc1ccc(NC2CCN(C(=O)CCC3CCCO3)CC2)nn1` (stereo not given), the “Percent Effect” value is on record as -9.533%.
With `CNC(=O)c1ccc(OC2CCN(S(C)(=O)=O)CC2)c(Cl)c1` the figure was -16.21%.
Consider `CN(C)C(=O)c1n[nH]c2c1CN(Cc1ccccn1)CC2.O=C(O)C(F)(F)F`, for which the “Percent Effect” value was -21.72%.
In the case of `Cc1ccc(C(O)CNCCn2cccn2)cc1C` (stereo not given), the “Percent Effect” value was found to be -13.13%.
Turning to `CCn1nccc1CN(C)C(=O)Cn1nc(C)c(C)c1C`, the “Percent Effect” value is 98.15%.
With `CN(Cc1ccc(F)cc1)C(=O)NCC1(N2CCOCC2)CCSC1` (stereo not given) the figure was -20.26%; with `COc1cc(N2CCN(Cc3ccc(C)o3)C(CCO)C2)nc(N)n1` (stereo not given), -10.52%; with `O=C1OC2(CCN(C3CCCOC3)CC2)CN1CCc1ccccc1` (stereo not given), 0.1893%.
With `Cc1ccc(-c2nc(CN3CCN(CCO)CC3)co2)cc1` the figure was 88.55%.
With `COCC(=O)N1CCC2(CC1)CC(c1cnn(C)c1)C(=O)N2` (stereo not given) the figure was 4.267%.
`CCCn1nc2c(cc1=O)CN(Cc1nnc(C3CC3)o1)CC2`: the “Percent Effect” value is 20.46%.
On to `Cc1cccc(C(=O)N2CCCCC2c2ccc(CN(C)C)cc2)n1` (stereo not given), for which the “Percent Effect” value is reported as -0.9167%.
With `Cc1cccc(CN2C[C@@H](CN3CCCN(C)CC3)C[C@H](CO)C2)n1` the figure was -14.48%.
In the case of `CN1CCN(CC2CC2)C(=O)C12CCN(C(=O)c1ccnnc1)CC2.O=C(O)C(F)(F)F`, the “Percent Effect” value is -9.864%.
With `O=C1N(Cc2ccccc2F)CCCC12CCN(C1CCSCC1)C2` (stereo not given) the figure was -13.98%; with `CN(C)c1cnn(CC(=O)N2Cc3ccccc3C2)c(=O)c1`, 8.607%.
With `Cc1nsc(N2CCN(Cc3cccc(F)c3)CC2)n1` the figure was -33.99%; with `O=C(NC1CCCc2c1[nH]c1ccc(F)cc21)c1n[nH]c2c1CCCC2` (stereo not given), 120.6%; with `O=C(Nc1ccccc1OCc1ccccn1)NC1CCOCC1`, 8.72%.
With `CC1(C)CC(CN2CCC3(CCC(=O)N(C4CCC4)C3)CC2)CCO1` (stereo not given) the figure was -1.352%; with `Cc1ccc(O)c(C(=O)NCCCS(=O)(=O)Cc2ccccc2)c1`, -4.048%; with `CCN(Cc1noc(C2CCC2)n1)C(=O)CCc1cc2n(n1)CCNC2`, -16.19%.
For the molecule `CCN(CC)CC1CN(Cc2cccc(C#N)c2)Cc2nccn2C1.O=C(O)C(F)(F)F.O=C(O)C(F)(F)F` (stereo not given), the “Percent Effect” value turned out to be 268.5%.
`COc1cc(CN2CCCC[C@]3(C)NC(=O)CC[C@H]23)ccc1F`: the “Percent Effect” value was determined as 73.04%.
As to `Cc1nnn2c1COCC(CNC(=O)c1ccnnc1)C2` (stereo not given), the “Percent Effect” value is -2.264%.
With `Cl.Cl.Cn1cc(CN2CCc3c(CNC(=O)C4CC4)cncc3C2)cn1` the figure was -6.421%; with `CCN1CCN(c2ccc(C(=O)NCCn3ccnc3)cc2F)CC1`, -30.24%; with `O=C(NCCc1ccccc1)N1C[C@H]2C[C@H](C(=O)N3CCCC3)[C@@H](C1)O2`, -4.163%.
Turning to `O=C(NCCNS(=O)(=O)c1ccc(C(F)(F)F)cc1)c1ccoc1`, the “Percent Effect” value was found to be 7.368%.
With `CN(C)S(=O)(=O)N(C)C(c1cccnc1)c1ccc(F)c(F)c1` (stereo not given) the figure was 6.924%.
With `O=C(O)c1cnc2c(cnn2C2CCCC2)c1` the figure was -9.214%; with `CC(CC(=O)NCCS(N)(=O)=O)C1CCCCC1` (stereo not given), 93.71%.
Take `CN(C)S(=O)(=O)N1CCC(Oc2cnccn2)CC1`: the “Percent Effect” value was 2.095%.
Consider `CC(C)c1cc(NCC2(N(C)C)CCCC2)ncn1`, for which the “Percent Effect” value was -5.055%.
With `Cc1cnn(CC2CCCCN2CC(=O)Nc2nncs2)c1` (stereo not given), the “Percent Effect” value is listed as -7.053%.
With `Cn1c(CCCNC(=O)Nc2cn[nH]c2)nc2ccccc21` the figure was -21.13%; with `CC[C@@H](NC(C)=O)C(=O)NCc1cccnc1Oc1ccccc1OC`, 5.567%; with `CC(=O)NC(C)CC(=O)NCc1cccnc1Oc1ccccc1C` (stereo not given), -2.321%.
Consider `Cc1cc(C2CCCCN2C(=O)CN2C(=O)OC(C)(C)C2=O)no1` (stereo not given), for which the “Percent Effect” value worked out at 120.5%.
With `Cc1ccc(Cl)cc1C(=O)N1CCC2(CC1)c1ccccc1[C@@H](N)[C@@H]2O` the figure was -15.25%.
With `CN(C)C(=O)CN(C)C(=O)c1cccn1CCc1ccccc1` the figure was -9.709%; with `Cc1ccc(C(=O)N2C[C@@H](OCC3CCOCC3)[C@H]3OCCC[C@H]32)o1`, -9.797%; with `CCS(=O)(=O)N1CCC(c2cc3n(n2)[C@@H](C(F)(F)F)C[C@@H](C)N3)CC1`, -9.512%.
Turning to `Cn1c(CN2CCOC[C@H]2c2nc(C(C)(C)C)co2)nc2ccccc21`, the “Percent Effect” value was -2.257%.
Regarding `CCOCCN1Cc2cnn(C)c2C(COCC)C1.O=C(O)C(F)(F)F.O=C(O)C(F)(F)F` (stereo not given), the “Percent Effect” value was -55.01%.
With `CC(=O)N1CCOC(c2c(C(=O)O)sc3ccccc23)C1` (stereo not given) the figure was 123%; with `O=C(NCc1ccc(-n2cncn2)nc1)c1cnccn1`, 91.78%.
Consider `O=C(NCCc1ccn(-c2ccc(F)cc2)n1)C1CCCOC1` (stereo not given), for which the “Percent Effect” value is listed as -15.61%.
With `COc1ccc(CNC(C)c2ccc3[nH]c(=O)[nH]c3c2)cc1` (stereo not given) the figure was 1.768%; with `CC1CN(C(=O)c2cc(=O)[nH]c3ccc(F)cc23)CCO1` (stereo not given), 4.129%; with `Cc1nc(COC[C@@]23CCC[C@@H]2CN(Cc2cnn(C)c2)C3)cs1`, 93.55%.
On to `c1cnnc(N[C@@H]2CC[C@@H]3CN(Cc4ccc5cc[nH]c5c4)C[C@@H]32)c1`, for which the “Percent Effect” value came out at 79.05%.
For the molecule `Cc1nnc(NC(=O)NC(C)Cn2cccn2)s1` (stereo not given), the “Percent Effect” value stood at 98.41%.
With `Cc1cnc(N2CCC3(CC2)CC3CNC(=O)N(C)C)nc1` (stereo not given) the figure was -2.686%; with `O=C1NCCCCC1Sc1ccccc1F` (stereo not given), 86.32%.
With `O=C(O)C(F)(F)F.O=C(c1cnoc1)N1CCC[C@]2(C[C@@H](OCc3ccccn3)CO2)C1` the figure was 20.74%.
With `COc1ccc(CC(=O)N2CCC[C@@H](N)[C@@H]2c2ccccc2F)cc1.Cl` the figure was 65.32%; with `CCN1C(=O)C(c2ccccc2)CC12CCN(Cc1cccnc1)CC2.O=C(O)C(F)(F)F.O=C(O)C(F)(F)F` (stereo not given), -2.584%; with `NC(=O)CCn1cc(CNCCCc2csc(N)n2)c2ccccc21`, 2.752%.
